Screening results: PubChem BioAssay, National Center for Advancing Translational Sciences (NCATS)
This is a sample that favours compounds with a hit; in the whole collection about 7.5% have one here.
SMN2 splice enh: SMN2 splice variant enhancement | HEK293 SMN2-luciferase splicing reporter, luminescence, 30-36 h | Potency, µM (doses to about 46.1 µM), for inactives: at the highest dose activity change, positive = activation, most hits filed as activators | 2.8% of 210,000 active | AID 1458; note: % of control where 0% means no effect; nearly all actives have a fitted effect of over 55% in size
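qHTS luciferase splicing reporter: luminescence rises when SMN2 exon 7 is included in transfected HEK293 cells. Compound exposure lasted 30-36 h at 37C, with 4.5 mM final sodium butyrate as control, followed by a ONE-Glo read.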
ELG1 genotoxic: inducers of genotoxicity in HEK293T ELG1-luciferase cells; HEK293T ELG1-luciferase reporter, luminescence, 16 h; Potency, µM (highest dose often 46 µM), for inactives: at the top dose activity change, positive = activation, most hits filed as activators; 1.3% of 330,000 active; note: % of control where 0% means no effect; nearly all actives have a fitted effect of over 60% in size
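Genotoxicity was scored as increased ELG1-luciferase reporter signal, measured by ONE-Glo luminescence (30 min, room temperature). Compound or vehicle exposure of the HEK293T reporter cells lasted 16 hr at 37°C.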
FLuc modulator: firefly luciferase modulation, counter-screen for miR-21 project | Potency, µM (titrated, usually from 57.5 µM), inactives show at the highest dose activity change, negative = inhibition, usual class: inhibitors | purified FLuc, Km substrates, luminescence inhibition | 6.9% of 360,000 active;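 note: plate controls were vehicle for no effect and reference inhibitor for full effect; nearly all actives have a fitted effect of over 55% in size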
Target sequence (P08659 whole entry, looked up): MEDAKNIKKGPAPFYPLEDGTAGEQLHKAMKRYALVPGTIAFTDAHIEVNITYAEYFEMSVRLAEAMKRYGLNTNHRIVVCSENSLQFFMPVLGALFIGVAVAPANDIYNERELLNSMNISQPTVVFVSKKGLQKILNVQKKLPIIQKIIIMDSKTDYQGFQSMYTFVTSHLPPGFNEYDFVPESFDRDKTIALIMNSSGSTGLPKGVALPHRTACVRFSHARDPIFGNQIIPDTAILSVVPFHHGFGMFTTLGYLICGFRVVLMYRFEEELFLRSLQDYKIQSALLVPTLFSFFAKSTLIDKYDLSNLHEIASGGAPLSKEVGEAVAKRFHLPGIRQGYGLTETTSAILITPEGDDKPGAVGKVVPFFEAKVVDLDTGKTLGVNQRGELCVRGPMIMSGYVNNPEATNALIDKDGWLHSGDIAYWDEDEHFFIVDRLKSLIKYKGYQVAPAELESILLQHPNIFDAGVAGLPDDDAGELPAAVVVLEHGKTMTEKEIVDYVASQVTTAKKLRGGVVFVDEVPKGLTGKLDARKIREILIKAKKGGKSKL
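Biochemical qHTS of compounds, final roughly 60 µM downward over six points, against 10 nM purified firefly luciferase using Km concentrations of substrates (10 uM D-luciferin, 10 uM ATP) in Tris acetate pH 7.5 buffer; luminescence output.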
NPC1 promoter act: NPC1 promoter activation; Huh7 NPC1 promoter luciferase reporter, 24 h; 2.4% of 320,000 active; AID 485313; Potency, µM (highest dose often 9.22 µM), for inactives: at the top dose activation, actives largely listed as activators; note: % of control where 0% means no effect; nearly all actives have a fitted effect of over 60% in size
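Huh7 cells stably carrying NPC1 promoter–luciferase, plated in Opti-MEM with 10% FBS for 2 h, were exposed to compound in DMSO for 24 h at 37 °C; luciferase reagent was added for 10 min and luminescence read.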
Rab9 prom act: activators of Rab9 promoter. Potency, µM (series often up to 9.22 µM), without a hit: top-dose activation, negative = inhibition, usual class: activators. 2.8% of 320,000 active. Huh7 Rab9 promoter-luciferase reporter, luminescence, 24 h. AID 485297; note: % of control where 0% means no effect; nearly all actives have a fitted effect of over 60% in size
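Huh7 reporter line, Rab9 promoter upstream of luciferase. Compound exposure 24 h at 37 °C in reduced-serum medium with 10% FBS. Read-out: luminescence.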
Active calls of the source: *; ! = not confirmed by another sample. Calls come from the whole dose curve; as a rule, active = well fitted curve in the direction sought with a large enough effect; inconclusive = small, poorly fitted or top-dose-only effect, or another doubt; inactive = no such curve, though single readings can be large; an effect the other way counts as inactive or inconclusive. Potency is the fitted concentration of half-maximal effect.

Results for COc1ccc(NC(=O)c2cnc3sccn3c2=O)cc1 ?
SMN2 splice enh: 14µM*; ELG1 genotoxic: 4.1µM*; FLuc modulator: inconclusive; NPC1 promoter act: inconclusive; Rab9 prom act: 2.5µM*

What do the screens show for `Cc1ccsc1C=C1C(=O)c2ccccc2C1=O`?
SMN2 splice enh: 9%; ELG1 genotoxic: 2%; FLuc modulator: 1.3µM*; NPC1 promoter act: inconclusive; Rab9 prom act: inconclusive

What do the screens show for `Cc1ccc2nc(N3C(=O)CNC3=S)sc2c1`?
ELG1 genotoxic: 21µM*; FLuc modulator: 1.5µM*; NPC1 promoter act: 1.1µM*; Rab9 prom act: inconclusive

How did Cc1ccc(NC(=O)C2OCCc3ccccc32)cc1 (stereo not given) do in these assays?
ELG1 genotoxic: 7%; FLuc modulator: inconclusive; NPC1 promoter act: 21%; Rab9 prom act: 5%

Results for Cc1ccccc1Nc1ncnc2c1cnn2-c1ccccc1 ?
SMN2 splice enh: 11µM*; ELG1 genotoxic: 8.2µM*; FLuc modulator: 17µM*; NPC1 promoter act: inconclusive; Rab9 prom act: inconclusive

Results for O=C(CNC(=O)c1ccccc1)c1ccccc1 ?
ELG1 genotoxic: inconclusive; FLuc modulator: 6.7µM*; NPC1 promoter act: 0.71µM*; Rab9 prom act: 0.45µM*

How did CCc1cc2c(=O)c(-c3ccc4c(c3)OCCO4)coc2cc1OS(C)(=O)=O do in these assays?
SMN2 splice enh: 22µM*; ELG1 genotoxic: 7%; FLuc modulator: 4.8µM*; NPC1 promoter act: 2.8µM*; Rab9 prom act: 3.5µM*

What do the screens show for `O=C(NNc1nc2ccccc2s1)Nc1ccc(Cl)c(Cl)c1`?
ELG1 genotoxic: 2%; FLuc modulator: inconclusive; NPC1 promoter act: 2%; Rab9 prom act: -6%

What do the screens show for `COc1ccc(N2CCN(Cc3nc4ccsc4c(=O)[nH]3)CC2)cc1`?
SMN2 splice enh: 5%; ELG1 genotoxic: -1%; FLuc modulator: -2%; NPC1 promoter act: -4%; Rab9 prom act: -2%

Results for CCOC(=O)c1c(C)[nH]c(C(=O)COC(=O)CNC(=O)c2ccc(Br)cc2)c1C ?
SMN2 splice enh: 19%; ELG1 genotoxic: 0%; FLuc modulator: 4%; NPC1 promoter act: -3%; Rab9 prom act: 0%

How did COc1cccc(/C=N\NC(=O)c2ccc(Cn3cc(Br)c([N+](=O)[O-])n3)o2)c1O do in these assays?
ELG1 genotoxic: 12%; FLuc modulator: 11µM*; NPC1 promoter act: -33%; Rab9 prom act: -51%

What do the screens show for `Cc1ccc(-c2cc3ncc(C#N)c(N)n3n2)cc1`?
SMN2 splice enh: inconclusive; ELG1 genotoxic: inconclusive; FLuc modulator: -19%; NPC1 promoter act: 2.8µM*; Rab9 prom act: 2.8µM*

How did CCCC(=O)Nc1nc2ccc(C(=O)OCC)cc2s1 do in these assays?
SMN2 splice enh: 18µM*; ELG1 genotoxic: 10µM*; FLuc modulator: inconclusive; NPC1 promoter act: 0.63µM*; Rab9 prom act: inconclusive

How did Clc1ccccc1/C=N/N1CCN(Cc2ccccc2)CC1 do in these assays?
ELG1 genotoxic: 10%; FLuc modulator: inconclusive; NPC1 promoter act: 16%; Rab9 prom act: 8%

Results for Cc1cccc(N/C(N)=N/c2nc(C)c(Cc3ccccc3)c(=O)[nH]2)c1 ?
SMN2 splice enh: -24%; ELG1 genotoxic: 8%; FLuc modulator: 0%; NPC1 promoter act: -5%; Rab9 prom act: -1%

What do the screens show for `COc1ccc(C(=O)Nc2ccc3nc4n(c(=O)c3c2)CCCCC4)cc1OC`?
SMN2 splice enh: 11%; FLuc modulator: -1%

How did CCOC(=O)c1cc2c(nc1NC(=S)NCc1ccccc1)CCCC2 do in these assays?
SMN2 splice enh: 11µM*; ELG1 genotoxic: inconclusive; FLuc modulator: inconclusive; NPC1 promoter act: inconclusive; Rab9 prom act: inconclusive

What do the screens show for `CCCOc1ccc(-c2nnc(-c3cccs3)o2)cc1`?
SMN2 splice enh: 4.5µM*; ELG1 genotoxic: inconclusive; FLuc modulator: 0.67µM*; NPC1 promoter act: 0.71µM*; Rab9 prom act: 0.56µM*

What do the screens show for `CCN(CC)S(=O)(=O)c1cc(C(=O)Oc2cccc(-c3cnc4ccccc4n3)c2)ccc1OC`?
SMN2 splice enh: 13µM*; ELG1 genotoxic: 10%; FLuc modulator: -17%; NPC1 promoter act: inconclusive; Rab9 prom act: inconclusive

What do the screens show for `Cc1ccc(-c2cc(C(=O)N3CC(C)CC(C)C3)c3ccccc3n2)o1` (stereo not given)?
ELG1 genotoxic: -1%; FLuc modulator: 12µM*; NPC1 promoter act: 1%; Rab9 prom act: 2%
